Measurements published in PubChem BioAssay (NCATS).
Inconclusive results are not listed. Where a call stands in place of a potency, no number is given. Calls of active or inactive are those of the source. Unless noted, the call rests on the fitted dose curve.

System: not listed separately
Assay: qHTS for Inhibitors of the Functional Ribonucleoprotein Complex (vRNP) of Lymphocytic Choriomeningitis Arenaviruses (LCMV): Viability assay - alamar blue signal for LCMV Primary Screen (AID 1347085; calls by dose curve; tested in HEK293 reporter line; further: nearly all actives have a fitted effect of over 80% in size)
Conditions: alamar blue viability counter-screen, LCMV vRNP screen cells; series mostly up to 57.5 µM

Compound | Potency
CO[C@@]1(NC(=O)CSC[C@@H](N)C(=O)O)C(=O)N2C(C(=O)O)=C(CSc3nnnn3C)CS[C@@H]21 | inactive
Nc1ncnc2c1ncn2[C@@H]1O[C@H](CO)[C@@H](O)[C@H]1O | inactive
COc1cc2c(Nc3ccc(Br)cc3F)ncnc2cc1OCC1CCN(C)CC1 | inactive
Cc1c[nH]c2ccccc12 | inactive
CC(=O)OCC(COC(C)=O)OC(C)=O | inactive
O=C(N[C@H](CO)[C@H](O)c1ccc([N+](=O)[O-])cc1)C(Cl)Cl | inactive
CN=C(NC#N)NCCSCc1nc[nH]c1C | inactive
C[N+](C)(C)CCCCCC[N+](C)(C)C | inactive
NS(=O)(=O)c1cc2c(cc1Cl)NC(CC1CCCC1)NS2(=O)=O (stereo not drawn) | inactive
CNC[C@H](O)[C@@H](O)[C@H](O)[C@H](O)CO | inactive
CC(=O)OC[C@H]1O[C@@H](OC(C)=O)[C@H](OC(C)=O)[C@@H]1OC(C)=O | inactive
NC(=O)NC1NC(=O)NC1=O (stereo not drawn) | inactive
CC[N+](CC)(CCNC(=O)C(=O)NCC[N+](CC)(CC)Cc1ccccc1Cl)Cc1ccccc1Cl | inactive
COc1ccc2c(c1)CCCC2=O | inactive
O=c1[nH]c(=O)n([C@H]2C[C@H](O)[C@@H](CO)O2)cc1I | inactive
CCN(CC)CCNC(=O)c1ccc(N)cc1 | inactive
Cc1cc(OI)c(C(C)C)cc1-c1cc(C(C)C)c(OI)cc1C | inactive
C[C@H](NC(CCc1ccccc1)C(=O)O)C(=O)N1CCC[C@H]1C(=O)O (stereo partly drawn) | inactive
CCCC(CCC)(C(=O)OCC)C(=O)OCC | inactive
CC(=O)OCC(=O)[C@@]1(OC(C)=O)[C@@H](C)C[C@H]2[C@@H]3C[C@H](F)C4=CC(=O)C=C[C@]4(C)[C@@]3(F)[C@@H](O)C[C@@]21C | inactive

Compound | Potency
CCCCCCn1c(=O)c2c(ncn2C)n(C)c1=O | inactive
Nc1c(I)cc(I)c(C(=O)N(CCC(=O)O)c2ccccc2)c1I | inactive
Oc1ccccc1C=NCc1ccccc1 | inactive
CCCCCCCCCCCCCCCCCCO | inactive
C/C=C/C=N/NC(=O)c1ccncc1 | inactive
C[C@]12CCC(=O)C=C1CC[C@@H]1[C@@H]2[C@@H](O)C[C@@]2(C)[C@H]1CC[C@]2(O)C(=O)COC(=O)CCC(=O)O | inactive
COc1ccc(C2C(=O)c3ccccc3C2=O)cc1 | inactive
C[C@H]1C[C@H](O)c2ccsc2S1(=O)=O | inactive
COCCOCC(OC)OC | inactive
NC(=O)c1ncn([C@@H]2O[C@H](CO)[C@@H](O)[C@H]2O)c1O | inactive
O=C(O)c1ccc[n+]([O-])c1 | inactive
O=C(O)Cc1sc(-c2ccccc2)nc1-c1ccc(Cl)cc1 | inactive
Cc1ccnc(NS(=O)(=O)c2ccc(N)cc2)n1 | inactive
CCOC(=O)[C@H](CCc1ccccc1)N[C@@H](C)C(=O)N1[C@H](C(=O)O)C[C@H]2CCCC[C@@H]21 | inactive
NC(=O)NS(=O)(=O)c1ccc(N)cc1 | inactive
CC(=O)NC(=O)c1ccccc1O | inactive
NC(=O)n1c(O)c(C(=O)c2cccs2)c2cc(Cl)ccc21 | inactive
COc1cc2c3cc1Oc1cc(ccc1O)C[C@@H]1c4c(cc(OC)c(O)c4Oc4ccc(cc4)C[C@@H]3N(C)CC2)CC[N+]1(C)C | inactive
CS(=O)(=O)c1ccc([C@@H](O)[C@@H](CF)NC(=O)C(Cl)Cl)cc1 | inactive

Target: Nucleoprotein (Lymphocytic choriomeningitis virus (strain Armstrong)) (UniProt P09992)
Assay: qHTS for Inhibitors of the Functional Ribonucleoprotein Complex (vRNP) of Lymphocytic Choriomeningitis Arenaviruses (LCMV): LCMV Primary Screen - GLuc reporter signal (AID 1347086); further: nearly all actives have a fitted effect of over 70% in size
Conditions: LCMV minigenome vRNP cell assay, Gaussia luciferase reporter; series mostly up to 57.5 µM

Sequence of Nucleoprotein (Lymphocytic choriomeningitis virus (strain Armstrong)) (P09992 whole entry, looked up): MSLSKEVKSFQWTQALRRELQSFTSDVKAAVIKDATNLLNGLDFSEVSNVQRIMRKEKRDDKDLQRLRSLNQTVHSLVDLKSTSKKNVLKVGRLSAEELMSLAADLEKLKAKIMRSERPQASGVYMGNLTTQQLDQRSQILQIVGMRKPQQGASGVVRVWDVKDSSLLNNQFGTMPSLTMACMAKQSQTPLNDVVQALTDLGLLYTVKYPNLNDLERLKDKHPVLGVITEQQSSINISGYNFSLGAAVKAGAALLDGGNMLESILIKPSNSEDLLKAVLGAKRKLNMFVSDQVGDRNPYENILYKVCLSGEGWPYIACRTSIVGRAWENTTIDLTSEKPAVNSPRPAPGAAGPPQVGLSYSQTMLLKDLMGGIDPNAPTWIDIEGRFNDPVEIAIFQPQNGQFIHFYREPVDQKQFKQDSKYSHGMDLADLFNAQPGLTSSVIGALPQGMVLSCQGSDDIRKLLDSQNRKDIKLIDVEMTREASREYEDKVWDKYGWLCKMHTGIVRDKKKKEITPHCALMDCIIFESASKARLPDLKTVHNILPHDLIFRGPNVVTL

Compound | Potency
CO[C@@]1(NC(=O)CSC[C@@H](N)C(=O)O)C(=O)N2C(C(=O)O)=C(CSc3nnnn3C)CS[C@@H]21 | inactive
Nc1ncnc2c1ncn2[C@@H]1O[C@H](CO)[C@@H](O)[C@H]1O | inactive
COc1cc2c(Nc3ccc(Br)cc3F)ncnc2cc1OCC1CCN(C)CC1 | inactive
Cc1c[nH]c2ccccc12 | inactive
CC(=O)OCC(COC(C)=O)OC(C)=O | inactive
O=C(N[C@H](CO)[C@H](O)c1ccc([N+](=O)[O-])cc1)C(Cl)Cl | inactive
CN=C(NC#N)NCCSCc1nc[nH]c1C | inactive
C[N+](C)(C)CCCCCC[N+](C)(C)C | inactive
NS(=O)(=O)c1cc2c(cc1Cl)NC(CC1CCCC1)NS2(=O)=O (stereo not drawn) | inactive
CNC[C@H](O)[C@@H](O)[C@H](O)[C@H](O)CO | inactive
CC(=O)OC[C@H]1O[C@@H](OC(C)=O)[C@H](OC(C)=O)[C@@H]1OC(C)=O | inactive
NC(=O)NC1NC(=O)NC1=O (stereo not drawn) | inactive
CC[N+](CC)(CCNC(=O)C(=O)NCC[N+](CC)(CC)Cc1ccccc1Cl)Cc1ccccc1Cl | inactive
COc1ccc2c(c1)CCCC2=O | inactive
O=c1[nH]c(=O)n([C@H]2C[C@H](O)[C@@H](CO)O2)cc1I | inactive
CCN(CC)CCNC(=O)c1ccc(N)cc1 | inactive
Cc1cc(OI)c(C(C)C)cc1-c1cc(C(C)C)c(OI)cc1C | inactive
C[C@H](NC(CCc1ccccc1)C(=O)O)C(=O)N1CCC[C@H]1C(=O)O (stereo partly drawn) | inactive
CCCC(CCC)(C(=O)OCC)C(=O)OCC | inactive
CC(=O)OCC(=O)[C@@]1(OC(C)=O)[C@@H](C)C[C@H]2[C@@H]3C[C@H](F)C4=CC(=O)C=C[C@]4(C)[C@@]3(F)[C@@H](O)C[C@@]21C | inactive

Compound | Potency
CCCCCCn1c(=O)c2c(ncn2C)n(C)c1=O | inactive
Nc1c(I)cc(I)c(C(=O)N(CCC(=O)O)c2ccccc2)c1I | inactive
Oc1ccccc1C=NCc1ccccc1 | inactive
CCCCCCCCCCCCCCCCCCO | inactive
C/C=C/C=N/NC(=O)c1ccncc1 | inactive
C[C@]12CCC(=O)C=C1CC[C@@H]1[C@@H]2[C@@H](O)C[C@@]2(C)[C@H]1CC[C@]2(O)C(=O)COC(=O)CCC(=O)O | inactive
COc1ccc(C2C(=O)c3ccccc3C2=O)cc1 | inactive
C[C@H]1C[C@H](O)c2ccsc2S1(=O)=O | inactive
COCCOCC(OC)OC | inactive
NC(=O)c1ncn([C@@H]2O[C@H](CO)[C@@H](O)[C@H]2O)c1O | inactive
O=C(O)c1ccc[n+]([O-])c1 | inactive
O=C(O)Cc1sc(-c2ccccc2)nc1-c1ccc(Cl)cc1 | inactive
Cc1ccnc(NS(=O)(=O)c2ccc(N)cc2)n1 | inactive
CCOC(=O)[C@H](CCc1ccccc1)N[C@@H](C)C(=O)N1[C@H](C(=O)O)C[C@H]2CCCC[C@@H]21 | inactive
NC(=O)NS(=O)(=O)c1ccc(N)cc1 | inactive
CC(=O)NC(=O)c1ccccc1O | inactive
NC(=O)n1c(O)c(C(=O)c2cccs2)c2cc(Cl)ccc21 | inactive
COc1cc2c3cc1Oc1cc(ccc1O)C[C@@H]1c4c(cc(OC)c(O)c4Oc4ccc(cc4)C[C@@H]3N(C)CC2)CC[N+]1(C)C | inactive
CS(=O)(=O)c1ccc([C@@H](O)[C@@H](CF)NC(=O)C(Cl)Cl)cc1 | inactive
